ChEMBL document CHEMBL3433997, “St. Jude Leishmania screening dataset” (2016)

Tests used:
Type in all cases: functional
[1] = target: Solute carrier family 2, facilitated glucose transporter member 1 (Homo sapiens) (UniProt P11166); experiment: ST_JUDE_LEISH: Cytotoxicity at 2uM final concentration against transgenic Leishmania Mexicana promastigotes LmGLUT1 that are glucose transport deficient and complemented with the human glucose transporter GLUT1. Activity is measured by DNA content using SYBR green in vitro
Chain of Solute carrier family 2, facilitated glucose transporter member 1 (Homo sapiens) (P11166 whole entry): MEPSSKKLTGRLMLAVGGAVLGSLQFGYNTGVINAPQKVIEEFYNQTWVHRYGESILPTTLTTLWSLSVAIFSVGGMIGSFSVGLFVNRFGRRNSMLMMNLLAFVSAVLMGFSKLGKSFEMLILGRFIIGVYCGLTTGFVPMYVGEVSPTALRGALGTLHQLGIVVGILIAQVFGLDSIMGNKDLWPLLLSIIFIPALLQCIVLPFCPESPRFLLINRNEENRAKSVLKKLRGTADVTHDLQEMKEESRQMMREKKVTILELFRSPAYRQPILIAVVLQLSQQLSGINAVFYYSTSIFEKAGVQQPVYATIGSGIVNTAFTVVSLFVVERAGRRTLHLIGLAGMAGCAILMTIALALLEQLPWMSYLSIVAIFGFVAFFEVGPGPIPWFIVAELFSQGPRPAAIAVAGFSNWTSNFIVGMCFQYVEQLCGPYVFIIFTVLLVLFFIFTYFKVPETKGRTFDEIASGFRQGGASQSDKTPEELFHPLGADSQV

[2] = target: Hexose transporter 1 (Plasmodium falciparum) (UniProt O97467); experiment: ST_JUDE_LEISH: Cytotoxicity at 2uM final concentration against transgenic Leishmania Mexicana promastigotes LmPfHT that are glucose transport deficient and complemented with the Plasmodium falciparum hexose transporter. Activity is measured by DNA content using SYBR green in vitro
[3] = target: Glucose transporter (Leishmania mexicana) (UniProt O61059); experiment: ST_JUDE_LEISH: Cytotoxicity at 2uM final concentration against transgenic Leishmania Mexicana promastigotes LmGT2 that are glucose transport deficient and complemented with the L. Mexicana glucose transporter 2. Activity is measured by DNA content using SYBR green in vitro

Row | SMILES | inhibition [1] | inhibition [2] | inhibition [3]
1 | Brc1ccc(Nc2nc3ccccc3nc2Nc2ccc(Br)cc2)cc1 | 9.39% | 6.78% | 9.68%
2 | CC(=O)Nc1nc(C(=O)Nc2ccc(-c3cccc(-c4nc5cc(C(F)(F)F)ccc5[nH]4)c3)cc2)cs1 | 0.32% | 2.2% | 0.81%
3 | COc1ccc(CNCc2cccc(-c3cccc(-c4nc5cc(F)ccc5[nH]4)c3)c2)cc1 | 2.28% | 0.55% | -0.04%
4 | O=C(/C=C/c1ccc(Cl)c(Cl)c1)N1CCC(CCN2CCc3[nH]c4ccccc4c3C2)CC1 | 12.4% | 5.55% | 4.33%
5 | Cc1ccc2nc3c(cc(C(=O)NCc4ccccc4)c(=N)n3CCCn3ccnc3)c(=O)n2c1 | 10.5% | 12.5% | 12.2%
6 | COc1ccc(Cn2c(Nc3cccc(C(F)(F)F)c3)nc3cc(C(=O)NCCN4CCCC4)ccc32)cc1Cl | 0.36% | -0.47% | 0.72%
7 | Cc1cc(O)c(-c2cccc(Oc3ccc(Cl)cc3)c2)c(C)n1 | -1.02% | 1.39% | -3.29%
8 | CCCCCCNc1c2ccccc2nc2ccccc12 | 4.99% | 9.27% | 3.25%
9 | N#Cc1c(N2CCN(c3ccc(F)cc3)CC2)nc(N)c2c(N)nc3c(c12)CC(=O)N3C1CC1 | -2.19% | 5.18% | 13.5%
10 | Brc1cc(Br)c2c(c1)C(NCCCNC1CCNc3c(Br)cc(Br)cc31)CCN2 (stereo not given) | 1.08% | 0.89% | 0.34%
11 | Cc1ccc(-c2nc(NC(=O)Nc3ccc(C(F)(F)F)cc3)sc2C)cc1Cl | 5.17% | 1.68% | 1.54%
12 | Cc1cnc(CNCc2ccc(S(=O)(=O)Nc3ccc(Oc4cccc(Cl)c4)cc3)cc2)cn1 | 5.34% | 2.83% | 2.07%
13 | O=C(N[C@@H](Cc1ccccc1)C(=O)O)c1cc(-c2ccc(F)cc2)no1.O=C(N[C@@H](Cc1ccccc1)C(=O)O)c1conc1-c1ccc(F)cc1 | 9.87% | 6.76% | 6.74%
14 | CC(CCc1ccccc1)NCC(O)c1ccc2c3c(cccc13)C(=O)N2C (stereo not given) | 1.56% | 0.34% | -0.76%
15 | O=C(Nc1ccc(-c2ccc(-c3nc4ccccc4[nH]3)s2)cc1)Nc1ccc(Cl)c(Cl)c1 | 9.56% | 8.71% | 11.2%
16 | CCOC(=O)[C@H](Cc1cc([N+](=O)[O-])c(Oc2ccc(OC)c(Cc3ccc(OC)c(C(C)C)c3)c2)c([N+](=O)[O-])c1)NC(=O)C(F)(F)F | 10.8% | 9.19% | 12.6%
17 | CN(C)c1ccc(Br)c(Br)c1 | 3.2% | 4.63% | -1.28%
18 | Cc1cccc2nc(-c3ccc(-c4ccc(CN5CCN(C6CCN(C)CC6)CC5)cc4)cc3)[nH]c12 | 1.22% | 1.31% | -0.53%

Row | SMILES | inhibition [1] | inhibition [2] | inhibition [3]
19 | O=C(NC1CC1)c1ccc(N2CCOc3ccc(Cl)cc32)s1 | 2.19% | 1% | 1.54%
20 | CCCC(C)NC(=O)C(N)Cc1cccc(I)c1 (stereo not given) | 1.78% | -1% | 1.85%
21 | c1ccc(C23NC(=Nc4nc5ccccc5[nH]4)NC2(c2ccccc2)NC(=Nc2nc4ccccc4[nH]2)N3)cc1 (stereo not given) | 3.64% | 3.18% | 5.58%
22 | O=C(NCc1cccc2ccccc12)C1CCCN(C(=O)c2ccc(O)c(-c3ccc(Cl)c(Cl)c3)c2)C1 (stereo not given) | 1.68% | 1.11% | 1.88%
23 | Oc1ccc2ccccc2c1C=NNc1nc(=Nc2ccccc2)[nH]c(=Nc2ccccc2)[nH]1 | 3.37% | 3.44% | 2.92%
24 | Cc1cc(C2CCN(CCCCNC(=O)c3ccc(-c4ccc(C#N)cc4)cc3)CC2)c(C)cc1O | 4.77% | 3.77% | 4.8%
25 | O=C(C1CC1c1ccccc1)N(Cc1ccc(-c2ccc(CNCCc3ccccc3)cc2)cc1)C1CCNCC1 (stereo not given) | 10.3% | 8.35% | 9.97%
26 | Fc1ccc2[nH]c3c(NCCN4CCCCC4)ncnc3c2c1 | -3.47% | -0.73% | -1.11%
27 | CC(C)(C)c1cc(Cl)cc(C(=O)Nc2cc([N+](=O)[O-])ccc2Cl)c1O | 5.8% | 4.84% | 4.28%
28 | COc1cc(Nc2nccc(N3CCC(NC(=O)c4cccc(C#N)c4)C3)n2)cc(OC)c1OC (stereo not given) | 1.3% | 1.35% | 0.79%
29 | COc1ccc2nccc([C@@H](O)CN3CCC(NC(=O)C(c4ccccc4C)N4CCC(Cc5ccccc5)CC4)CC3)c2c1 (stereo not given in full) | 1.73% | 1.16% | 2.38%
30 | CN(C)C(=S)N/N=C1/C(=O)Nc2ccccc21 | 3.54% | 1.92% | 1.43%
31 | Cc1cccc2nc(-c3ccc(-c4cccc(NC(=O)Nc5ccccc5)c4)cc3)[nH]c12 | 9.16% | 9.91% | 8.18%
32 | CC(C)(C)C1CCc2onc(C(=O)Nc3cc(Cl)ccc3O)c2C1 (stereo not given) | 7.15% | 5.86% | 4.8%
33 | COc1ccc(C2CC(c3cccs3)=NN2C(=O)COc2cccc(C(C)=O)c2)cc1OC (stereo not given) | 0.04% | -0.46% | -2.22%
34 | COc1ccc2nccc(N3CCC(CCNCc4ccc5c(n4)NC(=O)CO5)CC3)c2n1 | 0.66% | 0.67% | 1.8%
35 | C=C[C@]1(C)C[C@@H](OC(=O)c2n[nH]c3ccccc3c2=O)[C@]2(C)[C@H](C)CC[C@]3(CCC(=O)[C@H]32)[C@@H](C)[C@@H]1O | 5.34% | 0.28% | -0.71%
